From PubChem
Integrin act MD = activators of alpha7 integrin expression for muscular dystrophy; alpha7betagal myoblasts, beta-gal FDG fluorescence, 48 h; Potency, µM (titrated, usually from 38.3 µM), without a hit: at the highest dose activation, most hits filed as activators; 0.064% of 350,000 active;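 also: 100% = response of the positive control SU9516; nearly all actives have a fitted effect of over 60% in size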
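alpha7betagal+/- myoblasts (passage 13, 250/well) treated 48 h at 37C with compounds at 1:260 dilution of DMSO stock. Lysed, then beta-galactosidase activity read as FDG fluorescence (ex 480/em 540) after 30 min, with pre-read for autofluorescence.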
RORg inh = ROR gamma (mouse) transcription inhibition | Drosophila S2 Gal4-RORgamma UAS-luciferase reporter, 20 h | P51450 | Potency, µM (doses to about 53.6 µM), for inactives: top-dose activity change, negative = inhibition, most hits filed as inhibitors | 5.4% of 310,000 active; also: % is scaled to controls: 0 for no effect and ±100 for the full control effect; nearly all actives have a fitted effect of over 60% in size
Target sequence (P51450 whole entry, looked up, the tested form may be a part): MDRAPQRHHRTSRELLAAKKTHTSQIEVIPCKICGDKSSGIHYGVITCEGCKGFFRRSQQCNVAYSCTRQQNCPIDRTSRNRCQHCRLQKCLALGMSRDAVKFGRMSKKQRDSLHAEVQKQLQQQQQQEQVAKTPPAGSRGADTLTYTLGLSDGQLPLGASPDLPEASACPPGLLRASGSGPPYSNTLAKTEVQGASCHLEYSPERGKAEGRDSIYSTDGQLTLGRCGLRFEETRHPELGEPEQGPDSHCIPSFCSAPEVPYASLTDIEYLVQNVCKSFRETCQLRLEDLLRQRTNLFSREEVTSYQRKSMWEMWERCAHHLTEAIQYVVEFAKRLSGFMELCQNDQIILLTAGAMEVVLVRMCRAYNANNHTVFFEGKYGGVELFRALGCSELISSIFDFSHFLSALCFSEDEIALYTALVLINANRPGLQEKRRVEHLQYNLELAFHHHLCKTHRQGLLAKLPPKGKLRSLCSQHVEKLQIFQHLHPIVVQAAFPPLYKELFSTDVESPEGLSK
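Stable Schneider cell line, Gal4 DNA-binding domain fused to ROR gamma, UAS-luciferase. Cmpd 1 hr RT → CuSO4 700 uM final → 20 hr RT → luciferase reagent 10 min → luminescence.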
Mito fusion yeast = inhibitors of mitochondrial division or activators of mitochondrial fusion. S. cerevisiae fusion-defective mutant growth rescue, CellTiterGlo 48 h. Potency, µM (top dose mostly 46.1 µM), for inactives: top-dose growth rescue (activation), most hits filed as activators. 0.23% of 320,000 active. AID 485298; also: % of control where 0% means no effect; nearly all actives have a fitted effect of over 45% in size
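Read-out: ATP-based luminescence (CellTiterGlo, 10 min ambient) reporting growth of fusion-defective ts yeast after 48 hours at 37C on glycerol/ethanol YPEG medium in the presence of compound.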
BCR signal inh = inhibitors of chronic active B-cell receptor signaling; ABC-DLBCL IkBa-CBG/CBR reporter, luminescence ratio, 4 h; Potency, µM (titrated, usually from 46.1 µM), for inactives: top-dose activity change, negative = inhibition, hits mostly inhibitors; 0.05% of 340,000 active; AID 493014; active = well fitted inhibition curve with a large enough effect in the signal ratio, with a control signal flat, not every such curve was filed as active; inconclusive = small, poorly fitted or top-dose-only effect, or effect the other way, or a change in a side signal; the % refers to the signal ratio;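 also: plate controls were basal doxycycline-induced cells for no effect and cells given 10 µM MG132 for full effect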
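TMD8 ABC-DLBCL cells carrying doxycycline-inducible green luciferase fused to IkappaBalpha plus unfused red luciferase were exposed to compounds (up to 46 uM) for 4 hrs at 37C. Activity came from the overlap-corrected green/red luminescence ratio.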
uPA generation = cell surface uPA generation inhibition; cell surface uPA generation assay, qHTS; Potency, µM (top dose mostly 38.3 µM), without a hit: at the top dose activity change, negative = inhibition, hits mostly inhibitors; 0.31% of 330,000 active; active = well fitted inhibition curve with a large enough effect; inconclusive = small, poorly fitted or top-dose-only effect; inactive = no such curve, though single readings can be large or run the other way; tested in mouse RAW 264.7 cells; also: % is scaled to controls: 0 for no effect and ±100 for the full control effect; nearly all actives have a fitted effect of over 55% in size
VP16 counter = counter-screen for ROR gamma inhibitors: Gal4-VP16 reporter; Drosophila S2 Gal4-VP16 UAS-luciferase, luminescence, 20 h; Potency, µM (titrated, usually from 53.6 µM), for inactives: top-dose activity, negative = inhibition, actives largely listed as inhibitors; 3.5% of 310,000 active; AID 2546;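 also: Gal4-VP16 expression switched on by copper sulfate through the metallothionein promoter; % is scaled to controls: 0 for no effect and ±100 for the full control effect; nearly all actives have a fitted effect of over 50% in size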
Numbers without * were called inactive; ? = inconclusive; / = not tested or not shown; [ ] = remark or other dose. Only some compounds are listed: those with a hit (about 5.5% of all), similar ones and a draw of the others. Unless noted, calls follow the shape of the dose curve; as a rule, active = well fitted curve in the direction sought with a large enough effect; inconclusive = small, poorly fitted or top-dose-only effect, or another doubt; inactive = no such curve, though single readings can be large; an effect the other way counts as inactive or inconclusive. Potency is read from the fitted curve at half-maximal effect.

SMILES	Integrin act MD	RORg inh	Mito fusion yeast	BCR signal inh	uPA generation	VP16 counter
CCOC(=O)/C(C)=N/NC(=O)c1ccc([N+](=O)[O-])cc1	7%	-136%	-5%	-12%	-2%	-11%
Cc1ccc(Cl)cc1NC(=O)c1oc2ccc(S(=O)(=O)N3CCCCC3)cc2c1C	/	/	/	2%	/	/
COc1ccc(-n2nc(C(=O)NCC(=O)Nc3cccc(Cl)c3)c3ccccc3c2=O)cc1OC	0%	?	-3%	-4%	-2%	11µM*
S=C(Nc1cccc2ccccc12)NN1CCOCC1	12%	11µM*	-11%	-9%	-3%	?
Cc1cccc(COC(=O)Nc2ccc(NC(=O)c3ccccc3Cl)cc2)c1	24%	-3%	-6%	1%	-9%	13%
C=C1c2ccccc2O[C@H](C(=O)OCC)C1OC (mixture of isomers)	/	1%[96.6 µM]	/	/	/	10%[96.6 µM]
CCn1c(CN2c3ccccc3Sc3ccccc32)n[nH]c1=S	42%	2.8µM*	24%	?	-1%	?
COc1ccc(Cc2nc3ccccc3n2CC(=O)N/N=C/c2ccc(C)cc2O)cc1OC	-7%	3.5µM*	2%	-7%	-2%	6.3µM*
Cc1ccc(-c2c[nH]c(=S)n2-c2ccccc2)cc1	6%	1.3µM*	7%	-16%	14%	5µM*
Fc1ccc(-n2cc(-c3ccccc3)c3c(=S)nc[nH]c32)cc1	0%	1.3µM*	-23%	-7%	-1%	1µM*
CN(CC(=O)Nc1cc(Cl)ccc1C#N)C1CCS(=O)(=O)C1 (stereo not given)	-1%	/	4%	0%	9%	/
Cc1cnc(C(=O)NC(Cc2ccccc2)c2ccccc2)cn1 (stereo not given)	-8%	27%	2%	1%	-1%	-1%
COc1ccc2[nH]c(C)c(CCNC(=S)Nc3ccccc3C)c2c1	-23%	?	2%	4%	12%	?
COC1=CC(=O)C=C(OC)C1=O	/	2.8µM*	/	/	?	4.5µM*
O=Nc1ccc(O)c2ncccc12	-52%	1.6µM*	-2%	?	?	5.6µM*
COc1ccc(OC)c(/C(O)=C/C(=O)C(=O)Nc2cc(C)ccc2OC)c1	4%	3.5µM*	-5%	1%	2%	11µM*
C[C@@H](O)CCC[C@H](O)/C=C/[C@@H]1[C@@H](C/C=C\CCCC(=O)O)[C@@H](O)C[C@H]1O	/	-3%	/	/	/	1%
CCN(CC(=O)Nc1ccc2c(c1)CCC2)Cc1nc2ccccc2c(=O)[nH]1	-44%	5µM*	-3%	-8%	3%	-3%[0.365 µM]
CCN(CC)c1ccc(NC(=O)Cn2cc3c(n2)CCC(C)C3)c(C)c1 (stereo not given)	-8%	-54%	7%	0%	?	11µM*
N=C1C(c2nc3ccccc3[nH]2)=C(O)CN1c1ccc(F)cc1	-7%	5µM*	0%	-16%	-3%	-22%
CCOc1ccc(-c2nnc(NC(=O)Cc3ccc(OC)cc3)o2)cc1	5%	1.8µM*	-18%	8%	0%	4.5µM*
O=C(NN=Cc1ccc2c(c1)OCO2)c1ccccc1	2%	/	/	/	-12%	/
Cc1cccc(NC(=S)N(CCCN2CCOCC2)C(C)c2cc3ccccc3o2)c1 (stereo not given)	-37%	13µM*	10%	-2%	-27%	-2%[10 µM]
Cc1ccc(-n2[nH]c(C)c(C=NC34CN5CN(CN(C5)C3)C4)c2=O)cc1C	-1%	-27%	-16%	/	-10%	5%
CC(C)C[C@H](NC(=O)[C@H](CCCCN)NC(=O)CNC(=O)[C@H](CC(C)C)NC(=O)[C@@H](N)C(C)C)C(=O)N[C@@H](CO)C(=O)N[C@@H](CCC(N)=O)C(=O)N[C@@H](CCC(=O)O)C(=O)N[C@@H](CC(C)C)C(=O)N[C@@H](Cc1cnc[nH]1)C(=O)N[C@@H](CCCCN)C(=O)N[C@@H](CC(C)C)C(=O)N[C@@H](CCC(N)=O)C(=O)N[C@H](C(=O)N[C@@H](Cc1ccc(O)cc1)C(=O)N1CCC[C@H]1C(=O)N[C@@H](CCCNC(=N)N)C(=O)N[C@H](C(=O)N[C@@H](CC(N)=O)C(=O)N[C@H](C(=O)NCC(=O)N[C@@H](CO)C(=O)NCC(=O)N[C@H](C(=O)N1CCC[C@H]1C(N)=O)[C@@H](C)O)[C@@H](C)O)[C@@H](C)O)[C@@H](C)O	/	18%	/	/	/	-1%
SMILES	Integrin act MD	RORg inh	Mito fusion yeast	BCR signal inh	uPA generation	VP16 counter
Cc1cccc(-n2c(SCC(=O)Nc3ccc(C)c(C)c3)nc3n[nH]c(C)c3c2=N)c1	/	/	/	-2%	/	/
O=C(C[C@@H]1C/C=C\C[C@H](Cc2ccc(F)cc2)C(=O)OC[C@H]2CCCN2C1=O)NCCO	11%	/	/	-2%	6%	/
Cc1cccc(-n2ccnc2SCC(=O)Nc2nnc(C)s2)c1	-18%	-26%	3%	-17%	?	4%
O=c1[nH]cnc2c1nc(NCc1ccccc1)n2C1O[C@@H](CO)[C@H](O)[C@@H]1O (stereo not given in full)	-8%	9%	2%	?	-2%	-4%
COc1ccc(-c2cc(=O)c3c(OC)c(OC)c(OC)c(OC)c3o2)cc1OC	/	?	-1%	?	-9%	-2%
CCN1/C(=C/c2ccc3ccccc3[n+]2CCCS(=O)(=O)[O-])C=Cc2cc(C)ccc21	0%	-17%	-20%	?	-6%	-13%
CCN(CC)CCNC(=O)c1ccc(Cl)c(S(=O)(=O)Nc2ccc(Cl)cc2)c1	4%	?	-3%	-4%	-1%	20µM*
S=C(N/N=C/c1ccccc1Cl)Nc1ccccc1	10%	0.71µM*	-15%	?	/	0%
Cc1cc(C(=O)Nc2nnc(C3CCCCC3)s2)no1	2%	20µM*	-5%	/	/	2%
O=C(c1nsnc1-c1ccccc1O)N1CCCCC1	0%	7%	3%	2%	7%	9%
COC(=O)C(=Cc1ccc(OCc2ccc([N+](=O)[O-])cc2)c(OC)c1)C(=O)OC	-55%	16µM*	-4%	-4%	-12%	-9%[0.365 µM]
O=C(CN1CCOCC1)N/N=C/c1c(O)ccc2ccccc12	16%	?	0%	2%	-8%	1.4µM*
CCCCC(=O)NCc1ccc2c(c1)cc(C)n2C	4%	26%	1%	14%	-2%	-6%
